PubChem BioAssay AID1159577 (Broad Institute, 2015)
Out of some 1,300 compounds screened, about 240 (18%) were called active. Roughly 8% stayed inconclusive and do not appear here. The rule behind the calls is not given here. Not all results are given here. Results with a measured potency or affinity are listed apart.

Assay: HepG2 cell cytotoxicity, dose response, cytotoxicity control, cherry-picked samples (AID 1159577)
Details: HepG2 cytotoxicity counterscreen, plate reader; series mostly up to 19.5 µM

SMILES	outcome
O=C(C1CCCCC1)N1[C@H](CO)[C@@H](c2ccccc2)C12CN(Cc1cccc(Cl)c1)C2	inactive
CN(C)c1ccc2c(c1)[C@@H]1C[C@@H](CC(=O)NCc3cc(F)ccc3F)O[C@@H](CO)[C@@H]1O2	inactive
CC(C)(C)[S@](=O)N1Cc2cc(C(=O)N[C@@H]3CCN(Cc4ccccc4)C3)nc(-c3cccc(-c4cccnc4)c3)c2[C@@H]1CCO	inactive
C/C=C/c1ccc2c(c1)[C@@H]1[C@@H](CCN1C(=O)C1CCCC1)[C@H](CO)N2	inactive
O=C(C1CCCC1)N1CC2(C1)[C@@H](c1ccccc1)[C@H](CO)N2Cc1ccc(Cl)cc1	inactive
CO[C@H]1CN(C)C(=O)c2cc(NC(=O)Nc3ccc(C(F)(F)F)cc3)ccc2OC[C@H](C)NC[C@H]1C	inactive
CO[C@@H]1CN(C)C(=O)c2cc(NC(=O)Nc3ccc(C(F)(F)F)cc3)ccc2OC[C@H](C)NC[C@H]1C	inactive
CO[C@H]1CN(C)C(=O)c2cc(NC(=O)Nc3cccc(Cl)c3)ccc2OC[C@H](C)NC[C@H]1C	inactive
CO[C@@H]1CN(C)C(=O)c2cc(NC(=O)Nc3cccc(Cl)c3)ccc2OC[C@@H](C)NC[C@@H]1C	inactive
CO[C@@H]1CN(C)C(=O)c2cc(NC(=O)Nc3cccc(Cl)c3)ccc2OC[C@H](C)NC[C@H]1C	inactive
CO[C@@H]1CN(C)C(=O)c2cc(NC(=O)Nc3ccc(C(F)(F)F)cc3)ccc2OC[C@H](C)NC[C@@H]1C	inactive
CO[C@@H]1CN(C)C(=O)c2cc(NC(=O)Nc3ccc(C(F)(F)F)cc3)ccc2OC[C@@H](C)NC[C@@H]1C	inactive
Cc1ccccc1S(=O)(=O)N1[C@H](CO)[C@@H](c2ccc(C#CC3CC3)cc2)[C@@H]1C#N	inactive
CCCNC(=O)N1[C@H](C#N)[C@H](c2ccc(-c3ccccc3F)cc2)[C@@H]1CO	inactive
COc1ccc(C#Cc2cnc3c(c2)C(=O)N([C@H](C)CO)C[C@H](C)[C@H](CN(C)S(=O)(=O)c2cccc(F)c2)O3)cc1OC	inactive
COc1ccc(CN2CC3(CCN(C(=O)c4ccccc4)CC3)c3c([nH]c4cc(OC)ccc34)[C@@H]2CO)cc1	inactive
O=C(c1ccc(F)cc1)N1CC(=O)N2[C@H](CO)[C@H](c3ccc(-c4cccnc4)cc3)[C@H]2C1	inactive
O=C(C1CCOCC1)N1[C@H](CO)[C@@H](c2ccccc2)C12CN(Cc1cccc(Cl)c1)C2	inactive
COc1ccc(-c2ccc([C@@H]3[C@H]4CN(C(=O)NC(C)C)CC(=O)N4[C@H]3CO)cc2)cc1	inactive
COc1ccc2c3c(n(C)c2c1)[C@H](CO)N(C(=O)Nc1ccc(F)cc1)CC31CCN(S(=O)(=O)c2cccc(F)c2)CC1	inactive
CN1c2ccc(-c3cccc(C#N)c3)cc2[C@H]2[C@H](CCN2S(=O)(=O)c2ccccc2F)[C@H]1CO	inactive
CCCN(C)C[C@@H]1Oc2cc(C#Cc3cccnc3)ccc2S(=O)(=O)N([C@H](C)CO)C[C@@H]1C	inactive
COc1ccc2c3c([nH]c2c1)[C@H](CO)N(Cc1ccccc1Cl)CC31CN(C(=O)C2CC2)C1	inactive
C[C@@H]1CN([C@@H](C)CO)C(=O)c2cccc(NC(=O)c3ccc(-c4nccs4)cc3)c2O[C@H]1CN(C)Cc1ccc(Cl)c(Cl)c1	inactive

SMILES	outcome
C[C@H](O)C#Cc1cnc2c(c1)C(=O)N([C@@H](C)CO)C[C@@H](C)[C@@H](CN(C)C(=O)Cc1ccncc1)O2	inactive
CO[C@H]1CN(C)C(=O)c2ccc(NC(=O)c3nc4ccccc4s3)cc2OC[C@H](C)N(Cc2ccncc2)C[C@@H]1C	inactive
C[C@@H]1CN([C@@H](C)CO)S(=O)(=O)c2ccc(C#CC3CCCC3)cc2O[C@H]1CN(C)C(=O)Cc1ccncc1	inactive
C[C@@H](O)C#Cc1ccc([C@H]2[C@H]3CN(S(=O)(=O)c4ccccc4)CCCCN3[C@H]2CO)cc1	inactive
CC(C)C#Cc1ccc([C@@H]2[C@H](CO)N3CCCCN(C(=O)c4ccc5c(c4)OCO5)C[C@@H]23)cc1	inactive
COc1ccc2c3c(n(C)c2c1)[C@H](CO)N(C(=O)Nc1ccc(F)cc1)CC31CCN(C(=O)c2ccc3c(c2)OCO3)CC1	inactive
CC(C)(C)S(=O)N1Cc2cc(C(=O)NCc3ccc4c(c3)OCO4)nc(-c3cccc(-c4cc5ccccc5o4)c3)c2[C@H]1CCO (stereo partly specified)	inactive
COc1ccc2c3c(n(C)c2c1)[C@@H](CO)N(C(=O)C1CCCC1)CC31CCN(C(=O)Nc2cccc(F)c2)CC1	inactive
O=C(Nc1ccccc1F)N1CCCCN2[C@@H](CO)[C@@H](c3ccc(C#Cc4cccnc4)cc3)[C@@H]2C1	inactive
C[C@H]1CN([C@@H](C)CO)S(=O)(=O)c2ccc(-c3ccc(C#N)cc3)cc2O[C@H]1CN(C)CC1CC1	inactive
CCS(=O)(=O)N1CCC2(CC1)CN(S(=O)(=O)c1ccc(C)cc1)[C@@H](CO)c1[nH]c3cc(OC)ccc3c12	inactive
Cc1cccc(S(=O)(=O)N2C[C@@H]3N[C@H](C2)C3c2ccc(-c3cccnc3)cc2)c1 (stereo partly specified)	inactive
FC(F)(F)c1cccc(CN2[C@@H]3CNC[C@H]2[C@@H]3c2ccc(-c3cccnc3)cc2)c1	inactive
Fc1cccc(-c2ccc(C3[C@@H]4CN(Cc5cncnc5)C[C@H]3N4)cc2)c1 (stereo partly specified)	inactive
c1cncc(-c2ccc(C3[C@@H]4CN(Cc5nccs5)C[C@H]3N4)cc2)c1 (stereo partly specified)	inactive
O=C(C1CCCC1)N1CC(=O)N2[C@H](CO)[C@H](c3ccc(-c4cccnc4)cc3)[C@H]2C1	inactive
C[C@@H]1CN([C@H](C)CO)S(=O)(=O)c2ccc(C#Cc3ccccc3)cc2O[C@H]1CN(C)S(=O)(=O)c1cn(C)cn1	inactive
CC(C)C#Cc1ccc([C@@H]2[C@@H](CO)N3C(=O)CN(C(=O)C4CCCCC4)C[C@@H]23)cc1	inactive
CO[C@@H]1CN(C)C(=O)c2ccc(NC(=O)C3CC3)cc2OC[C@@H](C)N(Cc2ccccc2)C[C@H]1C	inactive
CC(=O)N1CC2(C1)[C@@H](c1ccc(-c3cccc(F)c3)cc1)[C@@H](CO)N2CC1CCCC1	inactive
O=C(c1ccccc1F)N1C[C@H]2[C@@H](c3ccccc31)[C@@H](CO)N2C(=O)c1ccc(F)cc1	inactive
CCS(=O)(=O)N1CC2(CN(Cc3ccccc3F)[C@@H](CO)c3[nH]c4cc(OC)ccc4c32)C1	inactive
CCCC(=O)Nc1ccc2c(c1)OC[C@@H](C)N(Cc1ccccc1F)C[C@@H](C)[C@H](OC)CN(C)C2=O	inactive
O=C(c1ccncc1)N1CC(=O)N2[C@H](C1)[C@@H](c1ccc(-c3cccnc3)cc1)[C@@H]2CO	inactive

SMILES	outcome
COc1ccc(C#Cc2ccc([C@H]3[C@H]4CN(C(=O)c5ccccc5)CC(=O)N4[C@H]3CO)cc2)cc1	inactive
O=C(C1CCCCC1)N1CC(=O)N2[C@H](CO)[C@@H](c3ccc(C#CCc4ccccc4)cc3)[C@@H]2C1	inactive
O=C(C1CCC1)N1CC(=O)N2[C@H](CO)[C@@H](c3ccc(C#CCc4ccccc4)cc3)[C@H]2C1	inactive
O=C(C1CC1)N1CC(=O)N2[C@H](CO)[C@@H](c3ccc(C#CCc4ccccc4)cc3)[C@@H]2C1	inactive
COc1cccc(C#Cc2ccc([C@H]3[C@@H](CO)N4C(=O)CN(C(=O)c5ccccc5)C[C@H]34)cc2)c1	inactive
O=C(Cc1ccccc1)N1CC(=O)N2[C@H](CO)[C@H](c3ccc(C#CCc4ccccc4)cc3)[C@H]2C1	inactive
O=C(C1CCCC1)N1CC(=O)N2[C@H](CO)[C@@H](c3ccc(C#CCc4ccccc4)cc3)[C@@H]2C1	inactive
O=C(C1CCC1)N1CC(=O)N2[C@H](CO)[C@@H](c3ccc(C#CCc4ccccc4)cc3)[C@@H]2C1	inactive
C[C@H]1CN([C@@H](C)CO)C(=O)c2c(c3ccccc3n2C)-c2ccccc2CO[C@@H]1CN(C)S(=O)(=O)c1ccc(F)cc1	inactive
N#C[C@H]1[C@@H](c2ccc(C#Cc3ccccc3F)cc2)[C@@H](CO)N1C(=O)C1CCC1	inactive
C[C@H]1CN([C@@H](C)CO)S(=O)(=O)c2ccc(C#Cc3ccccc3)cc2O[C@H]1CN(C)C(=O)C1CC1	inactive
CCCC(=O)Nc1ccc2c(c1)OC[C@@H](C)N(Cc1cc(F)ccc1F)C[C@@H](C)[C@H](OC)CN(C)C2=O	inactive
COc1ccccc1-c1ccccc1[C@H]1[C@H](C#N)N(C(=O)C2CCC2)[C@H]1CO	inactive
COc1ccccc1S(=O)(=O)N(C)C[C@H]1Oc2cc(/C=C/c3ccccc3)ccc2S(=O)(=O)N([C@H](C)CO)C[C@@H]1C	inactive
COc1ccc(NC(=O)Nc2ccc3c(c2)[C@@H]2C[C@H](CC(=O)N[C@@H](C)c4ccccc4)O[C@H](CO)[C@@H]2O3)cc1	inactive
O=C(C1CC1)N1C[C@@H]2N[C@H](C1)C2c1ccc(-c2ccccc2F)cc1 (stereo partly specified)	inactive
CN(C)C(=O)c1ccc(-c2ccc([C@H]3[C@H](CO)N4CCCCN(C(=O)C5CC5)C[C@@H]34)cc2)cc1	inactive
N#Cc1ccc(-c2ccc(C3[C@@H]4CN(C(=O)C5CCCCC5)C[C@H]3N4)cc2)cc1 (stereo partly specified)	inactive
N#Cc1ccc(-c2ccc(C3[C@@H]4CN(C(=O)C5CCCC5)C[C@H]3N4)cc2)cc1 (stereo partly specified)	inactive
CN(C)CC(=O)N1C[C@@H]2N[C@H](C1)C2c1ccc(/C=C/c2ccccc2)cc1 (stereo partly specified)	inactive
CN(C)CC#Cc1ccc([C@H]2[C@H](CO)N3CCCCN(C(=O)CN(C)C)C[C@@H]23)cc1	inactive
COc1ccc(CNC(=O)C[C@H]2C=C[C@@H](NS(=O)(=O)c3cccc(OC)c3)[C@@H](CO)O2)cc1	inactive
Cc1noc(C)c1NC(=O)Nc1ccc2c(c1)C(=O)N([C@H](C)CO)C[C@@H](C)[C@@H](CN(C)S(C)(=O)=O)O2	inactive
